# From PubChem BioAssay (Tox21)
# Values joined by “and” are separate entries in the source; they are usually repeats but may differ in a detail not shown here. Equal entries are not always repeated. Inconclusive results are not listed. The source holds several records for some structures; these can differ, active in one and inactive in another. Active and inactive are the calls of the source. Calls come from the whole dose curve.
# Assay: p53 small molecule agonists, cell-based qHTS assay with human liver microsomes (AID 1963577)
# Settings: HCT-116 p53RE-bla with human liver microsomes, ratio, 16 h; series mostly up to 66 µM; activation: at the top concentration
# Procedure, shortened: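 Compounds act here after metabolic activation: human liver microsomes and NADPH, both at 0.5 mg/mL final, were co-added to p53RE-bla cells. Incubation ran 16 h at 37 C, followed by LiveBLAzer detection.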
# % is set by controls: 0 for no effect and ±100 for the full control effect.
SMILES,activation,Potency
CC(C)(C)OOC(C)(C)CCC(C)(C)OOC(C)(C)C,-3.01% (inactive),
N#CC(c1ccccc1)c1ccccc1,,inactive
O=C(Cl)OCCOCCOC(=O)Cl,0.335% (inactive),
CCN(CC)C(=O)C(C)Oc1cccc2ccccc12 (stereo unspecified),,inactive
CN(C)CCC#N,,inactive
CCN(CCO)CCO,0.306% (inactive),
O=C(NCO)NCO,4.88% (inactive),
Nc1c(Br)cc([N+](=O)[O-])cc1[N+](=O)[O-],-4.19% (inactive),
Cc1cccc(N)c1N,,inactive
CC(C)C(=O)OCC(C)(C)C(OC(=O)C(C)C)C(C)C (stereo unspecified),0.111% (inactive),

# Assay: p53 small molecule agonists, cell-based qHTS assay with rat liver microsomes (AID 1963578)
# Settings: HCT-116 p53RE-bla, beta-lactamase ratio, 16 h; series mostly up to 66 µM; activation: at the top concentration
# Procedure, shortened: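 Read-out is beta-lactamase reporter fluorescence (LiveBLAzer, 2 h, room temperature, dark) in p53RE-bla cells treated 16 h at 37 C with compound, rat liver microsomes and NADPH, both 0.5 mg/mL final.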
SMILES,activation,Potency
N#CCCO,0.736% (inactive),
C=CCSSCC=C,-3.12% (inactive),
N#Cc1ccc(Cl)cc1,0.0399% (inactive),
C=CCc1cc(OC)c2c(c1)OCO2,-1.54% (inactive),
c1ccc(-c2cccc(-c3ccccc3)c2)cc1,,inactive
c1ccc(NNc2ccccc2)cc1,,inactive
O=c1[nH]c2ccccc2n1C1CCN(CCCC(c2ccc(F)cc2)c2ccc(F)cc2)CC1,,inactive
CCCCCCCCCCn1cc[n+](C)c1,,inactive
OCCSSCCO,2.17% (inactive),
CCN,0.149% (inactive),
N#Cc1ccc(O)cc1,0.64% (inactive),
NCCOS(=O)(=O)O,-2.5% (inactive),
O=NN(c1ccccc1)c1ccccc1,,inactive
COC(=O)Nc1cccc(OC(=O)Nc2cccc(C)c2)c1,-6.81% (inactive),
CC(Br)C(=O)O (stereo unspecified),-3.84% (inactive),
O=S1OCC2C(CO1)C1(Cl)C(Cl)=C(Cl)C2(Cl)C1(Cl)Cl (stereo unspecified),,inactive
ClC1=C(Cl)C2(Cl)C3C(Cl)C(Cl)CC3C1(Cl)C2(Cl)Cl (stereo unspecified),,inactive
ClC(Cl)(Cl)Br,,inactive
CCN(CC)Cc1nccn1-c1ccc([N+](=O)[O-])cc1C(=O)c1ccccc1Cl,0.409% [at 30.3 µM] (inactive),

SMILES,activation,Potency
Cl/C=C/CCl,-0.0584% (inactive),
CCCCCCCCSC(=O)Oc1cc(Cl)nnc1-c1ccccc1,6.01% (inactive),
Cc1ccc(N)cc1N,,inactive
[O-][Cl+]O,-4.72% (inactive),
OCCOc1ccccc1,,inactive
CC(C)Nc1ccc(Nc2ccccc2)cc1,,inactive
O=C(CCN1CC1)OCC(CO)(COC(=O)CCN1CC1)COC(=O)CCN1CC1,-1.49% (inactive),
CC(C)(C)C(O)(CCc1ccc(Cl)cc1)Cn1cncn1 (stereo unspecified),,inactive
CC1COC2(c3ccccc3Cl)c3cc(Cl)ccc3NC(=O)CN12 (stereo unspecified),-0.192% [at 30.3 µM] (inactive),
CC(C)(C)OOC(C)(C)CCC(C)(C)OOC(C)(C)C,-1.04% (inactive),
N#CC(c1ccccc1)c1ccccc1,,inactive
O=C(Cl)OCCOCCOC(=O)Cl,-0.13% (inactive),
CCN(CC)C(=O)C(C)Oc1cccc2ccccc12 (stereo unspecified),,inactive
CN(C)CCC#N,,inactive
CCN(CCO)CCO,0.314% (inactive),
O=C(NCO)NCO,0.577% (inactive),
Nc1c(Br)cc([N+](=O)[O-])cc1[N+](=O)[O-],-4.84% (inactive),
Cc1cccc(N)c1N,,inactive
CC(C)C(=O)OCC(C)(C)C(OC(=O)C(C)C)C(C)C (stereo unspecified),,inactive

# Assay: p53 small molecule agonists, cell-based qHTS assay with human liver microsomes: qHTS cell viability counter screen (AID 1963579); note: nearly all actives have a fitted effect of over 45% in size; note: potency is the fitted concentration of half-maximal effect
# Settings: p53RE-bla HCT-116 viability, ATP luminescence, 16 h, HLM; series mostly up to 66 µM; activity change, negative = cytotoxicity: at the top concentration
# Procedure, shortened: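 Cells carrying the p53 response-element beta-lactamase reporter are treated for 16 h at 37 C with test compounds in the presence of human liver microsomes and NADPH (both 0.5 mg/mL final); ATP-based CellTiter-Glo luminescence then reports viability.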
SMILES,"activity change, negative = cytotoxicity",Potency
N#CCCO,0.222% (inactive),
C=CCSSCC=C,0.73% (inactive),
N#Cc1ccc(Cl)cc1,2.93% (inactive),
C=CCc1cc(OC)c2c(c1)OCO2,-8.56% (inactive),
c1ccc(-c2cccc(-c3ccccc3)c2)cc1,,inactive
c1ccc(NNc2ccccc2)cc1,,inactive
O=c1[nH]c2ccccc2n1C1CCN(CCCC(c2ccc(F)cc2)c2ccc(F)cc2)CC1,,28.9 µM (active) and inactive
CCCCCCCCCCn1cc[n+](C)c1,,46.2 µM (active) and inactive
OCCSSCCO,8.53% (inactive),
CCN,1.54% (inactive),
N#Cc1ccc(O)cc1,-0.304% (inactive),
NCCOS(=O)(=O)O,4.24% (inactive),
O=NN(c1ccccc1)c1ccccc1,,inactive
COC(=O)Nc1cccc(OC(=O)Nc2cccc(C)c2)c1,,inactive
CC(Br)C(=O)O (stereo unspecified),,inactive
O=S1OCC2C(CO1)C1(Cl)C(Cl)=C(Cl)C2(Cl)C1(Cl)Cl (stereo unspecified),,inactive
ClC1=C(Cl)C2(Cl)C3C(Cl)C(Cl)CC3C1(Cl)C2(Cl)Cl (stereo unspecified),-2.16% (inactive),
ClC(Cl)(Cl)Br,,inactive
CCN(CC)Cc1nccn1-c1ccc([N+](=O)[O-])cc1C(=O)c1ccccc1Cl,-6.17% [at 30.3 µM] (inactive),

SMILES,"activity change, negative = cytotoxicity",Potency
Cl/C=C/CCl,-16.8% (inactive),
CCCCCCCCSC(=O)Oc1cc(Cl)nnc1-c1ccccc1,2.41% (inactive),
Cc1ccc(N)cc1N,,inactive
[O-][Cl+]O,-0.243% (inactive),
OCCOc1ccccc1,,inactive
CC(C)Nc1ccc(Nc2ccccc2)cc1,,28.8 µM (active) and 28.9 µM (active)
O=C(CCN1CC1)OCC(CO)(COC(=O)CCN1CC1)COC(=O)CCN1CC1,8.5% (inactive),
CC(C)(C)C(O)(CCc1ccc(Cl)cc1)Cn1cncn1 (stereo unspecified),,inactive
CC1COC2(c3ccccc3Cl)c3cc(Cl)ccc3NC(=O)CN12 (stereo unspecified),24% [at 30.3 µM] (inactive),
CC(C)(C)OOC(C)(C)CCC(C)(C)OOC(C)(C)C,3.73% (inactive),
N#CC(c1ccccc1)c1ccccc1,,inactive
O=C(Cl)OCCOCCOC(=O)Cl,-3.27% (inactive),
CCN(CC)C(=O)C(C)Oc1cccc2ccccc12 (stereo unspecified),,inactive
CN(C)CCC#N,,inactive
CCN(CCO)CCO,1.76% (inactive),
O=C(NCO)NCO,-1.76% (inactive),
Nc1c(Br)cc([N+](=O)[O-])cc1[N+](=O)[O-],-9.61% (inactive),
Cc1cccc(N)c1N,,inactive
CC(C)C(=O)OCC(C)(C)C(OC(=O)C(C)C)C(C)C (stereo unspecified),,inactive
